Data reported in PubChem BioAssay AID651558 (National Center for Advancing Translational Sciences (NCATS), 2012).
In all, about 1,200 compounds went through this assay and about 480 (40%) were called active. About 29% were inconclusive and are not listed. The call rests on the fitted dose curve; in most records, active means well fitted inhibition curve with a large enough effect; inconclusive means small, poorly fitted or top-dose-only effect; inactive means no such curve, though single readings can be large or run the other way. This is one part of the list.

Experiment: qHTS Assay to Find Inhibitors of Chronic Active B-Cell Receptor Signaling: Hit Validation in Primary Screen; further: nearly all actives have a fitted effect of over 75% in size
Settings: ABC-DLBCL IkB-luc/CBR ratio luminescence, 4 h; series mostly up to 46.1 µM
Summary of the method: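 TMD8 ABC-DLBCL cells carrying doxycycline-inducible IkBa-green luciferase fusion and free red luciferase, 0.5% FBS, dosed 46 uM–3 nM with doxycycline for 4 h at 37C. Green/red luminescence ratio normalized to basal and 10 uM MG-132.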
Potency means the concentration at half of the fitted maximal effect.

Potency, active:
CSc1nc(N(C)NC(=O)c2cccc(C)c2)c2ccccc2n1 1.3 µM
CCOc1cc(-c2nnc(SCC(=O)NCc3ccccc3)nc2-c2ccc(OC)c(OCC)c2)ccc1OC 2.59 µM
COc1ccc(OC)c(C2C3=C(COC3=O)Nc3cc4c(cc32)OCO4)c1 (configuration not stated) 0.366 µM
O=C(N/N=C/c1ccc([N+](=O)[O-])o1)c1cc(-c2ccc(-c3ccccc3)cc2)nc2ccccc12 4.61 µM
CCOC(=O)c1[nH]c(C)c(C(=O)N2CCc3ccccc32)c1C 4.61 µM
COc1cc(C(=O)N/N=C/c2sccc2C)cc(OC)c1OC 1.46 µM
COc1ccc(CNC(=O)COc2ccc(C(=O)c3ccc(F)cc3)cc2)cc1 3.26 µM
O=C1NC(=Nc2ccc(O)cc2)S/C1=C\C=C\c1ccco1 2.91 µM
Cc1noc(C)c1COc1cccc(C(=O)OCC(=O)N2CC(=O)Nc3ccccc32)c1 20.6 µM
CCOc1cc(/C=C2\CN(C)C/C(=C\c3ccc(O)c(OCC)c3)C2=O)ccc1O 6.51 µM
COc1cc(-c2noc(C)c2-c2ccc3[nH]ccc3c2)cc(OC)c1OC 14.6 µM
COc1cc2c(c(OC)c1OC)-c1ccc(OC)c(=O)cc1C(NC(C)=O)CC2 (configuration not stated) 0.206 µM
O=C(Cc1n[nH]c(=O)c2ccccc12)OCC(=O)c1ccc2c(c1)OCCO2 20.6 µM
Cc1ccc(C(=O)c2cc([N+](=O)[O-])ccc2N2CCCCC2)c(C)c1 1.03 µM
CC[C@]1(O)CC2CN(CCc3c([nH]c4ccccc34)[C@@](C(=O)OC)(c3cc4c(cc3OC)N(C=O)[C@H]3[C@@](O)(C(=O)OC)[C@H](OC(C)=O)[C@]5(CC)C=CCN6CC[C@]43[C@@H]65)C2)C1 (some centres not stated) 0.0517 µM
CCOc1ccc2c(c1)C(C)=CC(C)(C)N2S(=O)(=O)c1ccc(C)cc1 3.26 µM
COc1ccc(NC(=O)/C(C#N)=C\c2cc(C)n(-c3ccc4c(c3)OCO4)c2C)cc1 2.31 µM
CCn1c2ccccc2c2cc(NC(=O)c3cc(OC)c(OC)c(OC)c3)ccc21 0.731 µM
Cc1nc2c(C(F)(F)F)cccc2c2c1CCS2 16.4 µM
O=C(Nc1nc2ccc(F)cc2s1)c1ccccn1 1.46 µM
O=C(Nc1nc2c(F)cc(F)cc2s1)c1ccccn1 13 µM
CCOc1ncccc1C(=O)N1CCN(c2cccc(C)c2C)CC1 5.8 µM
CCOC(=O)c1[nH]c(C)c(C(=O)Nc2cc(Cl)ccc2C)c1C 7.31 µM
Cc1cccc(OCCN2C(=O)C(=O)c3cc(C)ccc32)c1 23.1 µM
CCOc1ccc(S(=O)(=O)NCc2ccccn2)cc1NC(=O)c1ccccc1F 8.2 µM
Cc1ccc(S(=O)(=O)Nc2cccc3ncccc23)s1 4.61 µM
CC(/C=N/NC(=O)c1n[nH]c2c1CCC2)=C\c1ccccc1 0.58 µM
O=C(N/N=C/c1ccc(Cl)cc1)c1n[nH]c2c1CCCC2 2.06 µM
CCOc1ccc(Nc2cc(C)nc(-n3nc(C)cc3C)n2)cc1 3.26 µM
CCCN1C(=O)C(=O)c2cc(Cl)ccc21 18.4 µM
CCc1ccc(/C=N/NC(=O)c2cc(-c3ccncc3)nc3ccccc23)s1 8.2 µM
CC[C@]1(O)C[C@@H]2CN(CCc3c([nH]c4ccccc34)[C@@](C(=O)OC)(c3cc4c(cc3OC)N(C)[C@H]3[C@@](O)(C(=O)OC)[C@H](OC(C)=O)[C@]5(CC)C=CCN6CC[C@]43[C@@H]65)C2)C1 0.0461 µM
COc1cc(C2C(C#N)=C(N)Oc3cc4c(cc32)OCO4)cc(OC)c1OC (configuration not stated) 0.461 µM
COc1ccc([C@H]2CC(=O)C=C(c3ccc(OC)cc3OC)C2)cc1 16.4 µM
COc1ccc(/C=C(\C#N)c2c[nH]c3ccccc23)cc1 14.6 µM
Oc1ccc(-c2nc3cnccn3c2Nc2ccc3c(c2)OCCO3)cc1 23.1 µM
CCN(CC)c1ccc(NC(=O)c2cc(OC)cc(OC)c2)c(C)c1 6.51 µM
COc1cccc(/C=N/Nc2nc(Nc3ccccc3)nc(-n3nc(C)cc3C)n2)c1O 0.92 µM
CCOc1ccc(N(CC(=O)Nc2ccccc2OCC)S(=O)(=O)c2c(C)noc2C)cc1 2.91 µM
COc1cc(OC)cc(C(=O)N2CC(=O)Nc3ccccc32)c1 14.6 µM
COc1ccc(/C=N/NC(=O)CCn2cnc(-c3ccccc3)c2-c2ccccc2)cc1 2.31 µM
CCOC(=O)C(C)Oc1cccc2c(=O)n(CC(=O)NCc3ccc(F)cc3)ccc12 (configuration not stated) 2.59 µM
COc1cc2c(cc1OC)C(c1ccc(OC)c(OC)c1OC)CC(=O)N2 (configuration not stated) 23.1 µM
CCOC(=O)CSC1=C(C#N)C(c2ccc(C)o2)CC(=O)N1 (configuration not stated) 4.11 µM
Cc1cc(C)c(S(=O)(=O)Nc2ccc3c4c(cccc24)CC3)c(C)c1 1.16 µM
COc1cccc(C(=O)Nc2ccc3c(cc2=O)[C@@H](NC(C)=O)CCc2cc(OC)c(OC)c(OC)c2-3)c1 23.1 µM
COc1cc(C(=O)N/N=C/c2ccsc2C)cc(OC)c1OC 2.31 µM
CC1CCc2c(sc(NC(=O)CSc3nc(N)cc(=O)[nH]3)c2C(N)=O)C1 (configuration not stated) 10.3 µM
Cc1ccc(/C=N/NC(=O)c2n[nH]c3c2CCCC3)cc1 0.206 µM
CCNC(=O)[C@H]1O[C@@H](n2cnc3c(N)nc(NCCc4ccc(CCC(=O)O)cc4)nc32)[C@H](O)[C@@H]1O 0.0731 µM
CC[C@@H]1Cc2cc(O)ccc2C2=C1c1ccc(O)cc1C[C@H]2CC 14.6 µM
COc1ccc(C2=Nn3c(nnc3-c3ccccc3OC)SC2)cc1OC 1.3 µM
COc1ccc(C(=O)N/N=C/c2ccccc2OC(=O)c2ccccc2)cc1 0.651 µM

Potency, inactive:
CCOC(=O)C(NCc1ccccc1)(NC(=O)c1ccccc1)C(F)(F)F (configuration not stated)
CN1CCN(Cc2cc(COCc3ccccc3)c3cccnc3c2O)CC1
CCc1ccc2oc(=O)cc(CN3CCCCC3C)c2c1 (configuration not stated)
O=C(/C=C/c1ccc(-c2ccccc2[N+](=O)[O-])o1)c1ccccc1
Cc1cccc(N(C)S(=O)(=O)c2ccc(-c3cc(C)no3)s2)c1
CCCNc1ccc(C(=O)OCC)cc1[N+](=O)[O-]
COc1ccc(NS(=O)(=O)c2cc(NC(=O)CNC(=O)c3cccc(OC)c3)ccc2C)cc1
CCN(C(=O)c1cnc(NC(C)C)cc1C(F)(F)F)c1ccc(Cl)cc1Cl
Cc1ccc(C)c(/C=N/NC(=S)NC(C)C)c1
C=CCC(CC(O)COCCC)C(=O)NNC(=S)Nc1ccccc1 (configuration not stated)
O=C(Oc1c(CN2CCOCC2)cc(Cl)c2cccnc12)c1ccc(F)cc1
CCC1CCCCN1C(=S)NC(=O)c1cccs1 (configuration not stated)
O=C(/C=C\c1ccccc1)Oc1cccc2cccnc12
COc1cc(C(=O)NNC(=S)Nc2ccc(S(N)(=O)=O)cc2)cc(OC)c1OC
CCN(CC)c1ccc(/C=N/NC(=S)NC)c(O)c1
CCc1nnc(NC(=O)CSc2nnc(-c3ccccc3NC(=O)c3ccccc3)o2)s1
CCOc1ccc(S(=O)(=O)N(CC(=O)NN=C2CCN(C)CC2)c2ccc(C)cc2)cc1
COc1ccc(S(N)(=O)=O)cc1C(=O)OCCCOC(=O)c1cc(S(N)(=O)=O)ccc1OC
Cc1cnn(CCC(=O)NNC(=S)NCC(C)C)c1
CCCn1nnc(NC(=S)NC(=O)c2ccc(-c3ccc(Br)cc3)o2)n1
O=Cc1cc2ccccc2nc1SCc1ccc(Cl)c(Cl)c1
CC1(CCc2ccc(O)cc2)NC(=O)NC1=O (configuration not stated)
COc1cc2c(c(OC)c1OC)C(c1ccc(C)cc1)CC(=O)O2 (configuration not stated)
CC(=O)[C@H]1CC[C@H]2[C@@H]3CCC4=CC(=O)CC[C@]4(C)[C@H]3CC[C@]12C
CCCC(=O)O[C@]1(C(=O)CO)CC[C@H]2[C@@H]3CCC4=CC(=O)CC[C@]4(C)[C@H]3[C@@H](O)C[C@@]21C
CC(C)COc1ccc(C(=O)Nc2cc(S(=O)(=O)N3CCOCC3)ccc2N2CCCC2)cc1
S=C(Nc1ccccn1)c1ccccn1
OCc1ccnc2c(O)cccc12
O=C(NCC(=O)N1CCCC(C(F)(F)F)C1)c1ccc(Oc2ccccc2)cc1 (configuration not stated)
CC1=NN(C(N)=S)C(=O)C1N=Nc1ccccc1 (configuration not stated)
Nc1ncnc2c1ncn2[C@@H]1O[C@H](COP(=O)(O)O)[C@@H](O)[C@H]1O
S=C(NCc1ccc2[nH]c3c(c2c1)CCCC3)Nc1ccccc1
CCOc1ccc2nc(N3C(=O)CNC3=S)sc2c1
NC(=S)Nc1nc2ccccc2s1
Cc1nc2c(-c3ccccc3)c[nH]n2c(=O)c1Cc1ccccc1
S=c1c2c(nc3nc[nH]n13)CCC2
C=CCNC(=S)NN=C1CCCCCCC1
CC(=O)c1ccsc1-c1c(C)cc2oc(=O)cc(-c3ccccc3)c2c1C
O=C(CSc1nnnn1-c1ccccc1)Nc1nsc(-c2ccc(Cl)cc2)n1
CNC(=S)N/N=C/c1ccco1
Cc1ccc(C(=O)Oc2ccc(Cl)c3cccnc23)cc1[N+](=O)[O-]
CCn1c(O)c(N=NC(=S)NCC2CCCO2)c2ccccc21 (configuration not stated)
Cc1ccsc1/C=C/C1=NCCCN1C
CC(C)Sc1ccccc1C(=O)Nc1ccc2c(c1)n(C)c(=O)n2C
